# Columns and labels:
# Assay in all cases: DAPPL (digital affinity profiling via proximity ligation, sequencing); 10 mM Tris-HCl pH 7.5, 50 mM NaCl, 1 mM DTT, 4% glycerol, room temperature, 30 min; GST-TFs on glutathione beads, 16-mer random dsDNA library, 0.1% formaldehyde crosslink after washing; high values mean tight binding
# FLI1 = target: T1, FLI1 (Homo sapiens, UniProt Q01543 1-452); conditions: protein: recombinant; tags: N-terminal GST; dsDNA, one strand shown
# T1 sequence: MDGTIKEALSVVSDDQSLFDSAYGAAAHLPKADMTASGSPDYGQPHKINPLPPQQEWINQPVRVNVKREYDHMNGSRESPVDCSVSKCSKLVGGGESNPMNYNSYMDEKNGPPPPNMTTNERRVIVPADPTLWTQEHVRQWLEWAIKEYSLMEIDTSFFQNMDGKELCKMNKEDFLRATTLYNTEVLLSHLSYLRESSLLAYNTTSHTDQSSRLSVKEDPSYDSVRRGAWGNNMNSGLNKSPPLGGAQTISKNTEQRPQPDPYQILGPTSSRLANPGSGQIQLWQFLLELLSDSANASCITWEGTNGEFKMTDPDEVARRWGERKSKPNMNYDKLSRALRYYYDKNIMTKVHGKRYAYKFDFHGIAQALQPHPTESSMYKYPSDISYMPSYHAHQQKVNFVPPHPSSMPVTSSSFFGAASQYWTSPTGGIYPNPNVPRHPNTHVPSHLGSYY
# Outline: (§1)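 Beads coated with glutathione captured GST-fused human transcription factors that had been expressed in yeast, and the factors were then given DNA barcodes and pooled with a tag-only sample. The pools were incubated with 200 nmole of a random double-stranded 16-mer DNA library in Tris/NaCl/DTT/glycerol buffer for 30 min at room temperature, washed, crosslinked with 0.1% formaldehyde and proximity-ligated with BsaI/T4 ligase at 37 °C for 1 h. PCR amplification and Illumina NextSeq500 sequencing came last. Binding signal is each hexamer's read frequency for a factor divided by its frequency for the tag-only sample.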
# ELK1 = target: T2, ELK1 (Homo sapiens, UniProt P19419 1-428); conditions: protein: recombinant; tags: N-terminal GST; dsDNA, one strand shown
# T2 sequence: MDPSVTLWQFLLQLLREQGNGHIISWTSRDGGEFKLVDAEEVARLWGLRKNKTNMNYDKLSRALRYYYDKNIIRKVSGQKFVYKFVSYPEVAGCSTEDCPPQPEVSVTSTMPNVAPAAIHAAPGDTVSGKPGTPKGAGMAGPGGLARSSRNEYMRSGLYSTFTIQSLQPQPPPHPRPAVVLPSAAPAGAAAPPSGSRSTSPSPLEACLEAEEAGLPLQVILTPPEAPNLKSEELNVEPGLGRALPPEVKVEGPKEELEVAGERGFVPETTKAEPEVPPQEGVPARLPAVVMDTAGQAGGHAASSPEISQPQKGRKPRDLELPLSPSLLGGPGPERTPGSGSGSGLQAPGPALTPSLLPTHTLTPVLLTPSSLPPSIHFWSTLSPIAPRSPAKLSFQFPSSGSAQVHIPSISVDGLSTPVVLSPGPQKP
# Outline: as §1
# GABPA = target: T3, GABPA (Homo sapiens, UniProt Q06546 1-454); conditions: protein: recombinant; tags: N-terminal GST; dsDNA, one strand shown
# T3 sequence: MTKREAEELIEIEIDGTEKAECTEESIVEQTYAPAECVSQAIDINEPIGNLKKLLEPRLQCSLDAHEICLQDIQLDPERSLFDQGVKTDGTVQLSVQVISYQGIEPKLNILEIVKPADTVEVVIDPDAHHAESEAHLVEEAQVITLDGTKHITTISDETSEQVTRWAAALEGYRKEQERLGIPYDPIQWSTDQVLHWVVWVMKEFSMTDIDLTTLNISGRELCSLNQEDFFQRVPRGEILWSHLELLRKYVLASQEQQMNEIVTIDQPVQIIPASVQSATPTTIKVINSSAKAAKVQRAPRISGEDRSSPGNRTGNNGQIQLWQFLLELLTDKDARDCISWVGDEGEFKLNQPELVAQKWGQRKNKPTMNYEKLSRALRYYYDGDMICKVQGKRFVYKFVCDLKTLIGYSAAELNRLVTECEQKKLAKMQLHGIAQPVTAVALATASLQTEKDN
# Outline: as §1
# ERG = target: T4, ERG (Homo sapiens, UniProt P11308 1-479); conditions: protein: recombinant; tags: N-terminal GST; dsDNA, one strand shown
# T4 sequence: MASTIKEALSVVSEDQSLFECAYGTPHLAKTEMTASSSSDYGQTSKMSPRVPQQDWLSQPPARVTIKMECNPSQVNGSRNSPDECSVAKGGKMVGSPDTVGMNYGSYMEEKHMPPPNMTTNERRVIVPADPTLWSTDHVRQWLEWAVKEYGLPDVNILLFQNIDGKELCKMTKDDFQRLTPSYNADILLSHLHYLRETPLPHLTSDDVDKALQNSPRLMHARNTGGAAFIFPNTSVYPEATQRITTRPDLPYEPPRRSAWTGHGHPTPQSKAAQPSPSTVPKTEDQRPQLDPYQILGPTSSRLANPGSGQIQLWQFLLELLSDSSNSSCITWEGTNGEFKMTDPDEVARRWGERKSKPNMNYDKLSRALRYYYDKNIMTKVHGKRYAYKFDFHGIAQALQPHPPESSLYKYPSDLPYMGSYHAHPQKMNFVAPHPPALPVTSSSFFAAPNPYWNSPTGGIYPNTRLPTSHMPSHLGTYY
# Outline: as §1
# ELF1 = ELF1 (Homo sapiens, UniProt P32519 1-619); conditions: protein: recombinant; tags: N-terminal GST; dsDNA, one strand shown
# Outline: as §1
# EHF = target: T5, EHF (Homo sapiens, UniProt Q9NZC4 1-300); conditions: protein: recombinant; tags: N-terminal GST; dsDNA, one strand shown
# T5 sequence: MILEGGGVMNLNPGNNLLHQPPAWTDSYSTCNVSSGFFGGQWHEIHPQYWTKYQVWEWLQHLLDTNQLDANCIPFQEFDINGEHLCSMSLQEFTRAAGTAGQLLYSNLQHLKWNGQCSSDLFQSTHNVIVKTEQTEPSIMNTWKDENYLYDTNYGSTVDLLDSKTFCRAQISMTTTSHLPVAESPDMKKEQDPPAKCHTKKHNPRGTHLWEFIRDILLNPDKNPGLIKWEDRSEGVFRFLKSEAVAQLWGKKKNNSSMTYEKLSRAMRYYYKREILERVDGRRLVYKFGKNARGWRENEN
# Outline: as §1
# SPI1 = SPI1 (Homo sapiens, UniProt P17947 1-270); conditions: protein: recombinant; tags: N-terminal GST; dsDNA, one strand shown
# Outline: as §1
# SPIB = SPIB (Homo sapiens, UniProt Q01892 1-262); conditions: protein: recombinant; tags: N-terminal GST; dsDNA, one strand shown
# Outline: as §1
# ELK3 = target: T6, ELK3 (Homo sapiens, UniProt P41970 1-407); conditions: protein: recombinant; tags: N-terminal GST; dsDNA, one strand shown
# T6 sequence: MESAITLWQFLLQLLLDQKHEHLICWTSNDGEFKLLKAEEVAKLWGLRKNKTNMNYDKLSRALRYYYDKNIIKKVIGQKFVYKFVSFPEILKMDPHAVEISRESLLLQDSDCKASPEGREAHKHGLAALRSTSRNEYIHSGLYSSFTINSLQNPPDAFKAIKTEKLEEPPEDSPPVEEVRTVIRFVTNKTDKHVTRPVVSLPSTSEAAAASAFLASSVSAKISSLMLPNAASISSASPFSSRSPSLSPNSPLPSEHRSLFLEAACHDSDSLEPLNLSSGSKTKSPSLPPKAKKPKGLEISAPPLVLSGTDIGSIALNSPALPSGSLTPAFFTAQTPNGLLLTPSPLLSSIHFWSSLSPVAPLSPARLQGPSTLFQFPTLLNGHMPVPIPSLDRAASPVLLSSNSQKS
# Outline: as §1
# FEV = target: T7, FEV (Homo sapiens, UniProt Q99581 1-238); conditions: protein: recombinant; tags: N-terminal GST; dsDNA, one strand shown
# T7 sequence: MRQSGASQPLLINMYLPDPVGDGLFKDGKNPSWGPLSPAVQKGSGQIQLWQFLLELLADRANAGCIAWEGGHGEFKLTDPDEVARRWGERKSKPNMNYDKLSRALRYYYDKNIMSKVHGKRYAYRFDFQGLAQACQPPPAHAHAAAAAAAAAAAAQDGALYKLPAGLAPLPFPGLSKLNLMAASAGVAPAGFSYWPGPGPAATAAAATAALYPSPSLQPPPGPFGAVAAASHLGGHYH
# Outline: as §1
# ETV5 = ETV5 (Homo sapiens, UniProt P41161 1-510); conditions: protein: recombinant; tags: N-terminal GST; dsDNA, one strand shown
# Outline: as §1
# HSF1 = HSF1 (Homo sapiens, UniProt Q00613 1-529); conditions: protein: recombinant; tags: N-terminal GST; chain copies: 3; dsDNA, one strand shown
# Outline: as §1
# SPIC = target: T8, SPIC (Homo sapiens, UniProt Q8N5J4 1-248); conditions: protein: recombinant; tags: N-terminal GST; dsDNA, one strand shown
# T8 sequence: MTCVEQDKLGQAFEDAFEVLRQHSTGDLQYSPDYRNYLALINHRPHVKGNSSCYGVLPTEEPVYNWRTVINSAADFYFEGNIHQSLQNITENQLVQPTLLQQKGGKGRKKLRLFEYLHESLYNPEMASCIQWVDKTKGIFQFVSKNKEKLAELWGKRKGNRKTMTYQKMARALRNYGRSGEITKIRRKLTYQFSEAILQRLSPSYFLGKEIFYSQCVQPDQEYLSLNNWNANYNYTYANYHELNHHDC
# Outline: as §1
# ELF4 = ELF4 (Homo sapiens, UniProt Q99607 1-663); conditions: protein: recombinant; tags: N-terminal GST; dsDNA, one strand shown
# Outline: as §1
# ELK4 = target: T9, ELK4 (Homo sapiens, UniProt P28324-2 1-405); conditions: protein: recombinant; tags: N-terminal GST; dsDNA, one strand shown
# T9 sequence: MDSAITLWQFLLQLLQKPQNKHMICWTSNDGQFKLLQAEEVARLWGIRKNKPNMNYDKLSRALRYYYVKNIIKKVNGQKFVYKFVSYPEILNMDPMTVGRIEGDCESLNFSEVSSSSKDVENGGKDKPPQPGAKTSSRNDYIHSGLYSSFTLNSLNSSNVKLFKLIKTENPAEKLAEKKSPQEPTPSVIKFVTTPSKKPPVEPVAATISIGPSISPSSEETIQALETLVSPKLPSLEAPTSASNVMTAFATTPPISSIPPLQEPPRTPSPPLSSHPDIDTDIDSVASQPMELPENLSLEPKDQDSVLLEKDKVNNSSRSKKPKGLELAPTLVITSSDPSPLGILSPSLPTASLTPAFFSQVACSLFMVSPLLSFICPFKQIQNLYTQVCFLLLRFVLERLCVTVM
# Outline: as §1
# ETV2 = target: T10, ETV2 (Homo sapiens, UniProt O00321 1-342); conditions: protein: recombinant; tags: N-terminal GST; dsDNA, one strand shown
# T10 sequence: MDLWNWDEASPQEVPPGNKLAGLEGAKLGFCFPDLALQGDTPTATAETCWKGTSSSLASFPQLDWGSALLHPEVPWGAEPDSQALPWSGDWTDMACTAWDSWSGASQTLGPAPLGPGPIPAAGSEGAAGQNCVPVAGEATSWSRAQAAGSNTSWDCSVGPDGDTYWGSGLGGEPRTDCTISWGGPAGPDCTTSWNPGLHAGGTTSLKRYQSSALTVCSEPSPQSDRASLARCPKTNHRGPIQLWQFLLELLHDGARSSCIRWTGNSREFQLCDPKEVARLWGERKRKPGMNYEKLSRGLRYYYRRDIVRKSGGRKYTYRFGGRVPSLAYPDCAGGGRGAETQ
# Outline: as §1
# ELF3 = target: T11, ELF3 (Homo sapiens, UniProt P78545 1-371); conditions: protein: recombinant; tags: N-terminal GST; dsDNA, one strand shown
# T11 sequence: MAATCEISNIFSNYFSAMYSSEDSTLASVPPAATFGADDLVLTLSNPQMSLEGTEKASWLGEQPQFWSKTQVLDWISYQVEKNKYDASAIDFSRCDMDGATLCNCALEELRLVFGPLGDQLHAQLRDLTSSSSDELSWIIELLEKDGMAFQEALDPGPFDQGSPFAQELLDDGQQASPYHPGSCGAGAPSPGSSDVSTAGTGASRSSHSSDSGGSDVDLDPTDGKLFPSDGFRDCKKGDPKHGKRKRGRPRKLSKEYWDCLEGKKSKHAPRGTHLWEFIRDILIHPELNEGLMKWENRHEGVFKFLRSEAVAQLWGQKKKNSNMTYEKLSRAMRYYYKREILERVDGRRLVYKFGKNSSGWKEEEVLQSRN
# Outline: as §1
# CRX = CRX (Homo sapiens, UniProt O43186 1-299); conditions: protein: recombinant; tags: N-terminal GST; dsDNA, one strand shown
# Outline: as §1
# ETV1 = ETV1 (Homo sapiens, UniProt P50549 1-477); conditions: protein: recombinant; tags: N-terminal GST; dsDNA, one strand shown
# Outline: as §1
# Sequence of ETV1 (P50549 whole entry): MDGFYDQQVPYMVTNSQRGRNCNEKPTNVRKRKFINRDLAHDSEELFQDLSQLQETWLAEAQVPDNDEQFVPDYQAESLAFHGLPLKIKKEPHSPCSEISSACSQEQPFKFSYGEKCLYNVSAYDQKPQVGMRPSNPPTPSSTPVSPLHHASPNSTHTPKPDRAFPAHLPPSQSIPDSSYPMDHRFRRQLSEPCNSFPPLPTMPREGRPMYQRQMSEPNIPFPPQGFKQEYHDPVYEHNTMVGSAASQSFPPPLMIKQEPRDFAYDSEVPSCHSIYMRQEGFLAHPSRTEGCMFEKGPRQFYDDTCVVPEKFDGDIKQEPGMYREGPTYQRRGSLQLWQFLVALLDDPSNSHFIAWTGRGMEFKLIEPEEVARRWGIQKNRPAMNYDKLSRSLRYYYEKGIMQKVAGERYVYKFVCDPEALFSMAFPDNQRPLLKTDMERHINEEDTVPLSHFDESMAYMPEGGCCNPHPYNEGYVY
# Sequence of HSF1 (Q00613 whole entry): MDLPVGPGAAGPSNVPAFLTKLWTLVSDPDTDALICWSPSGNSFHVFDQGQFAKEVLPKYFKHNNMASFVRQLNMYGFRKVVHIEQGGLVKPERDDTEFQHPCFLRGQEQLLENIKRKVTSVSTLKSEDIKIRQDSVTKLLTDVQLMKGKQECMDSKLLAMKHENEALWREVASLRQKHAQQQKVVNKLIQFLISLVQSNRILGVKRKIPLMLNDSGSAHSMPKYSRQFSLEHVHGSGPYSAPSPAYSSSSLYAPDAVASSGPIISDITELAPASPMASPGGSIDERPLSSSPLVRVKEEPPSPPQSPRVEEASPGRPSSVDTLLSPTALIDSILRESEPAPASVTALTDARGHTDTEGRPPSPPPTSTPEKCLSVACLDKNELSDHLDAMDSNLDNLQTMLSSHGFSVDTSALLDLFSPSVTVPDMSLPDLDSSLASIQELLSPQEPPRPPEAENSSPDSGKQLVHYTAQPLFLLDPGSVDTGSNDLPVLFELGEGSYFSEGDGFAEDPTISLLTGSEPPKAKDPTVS
# Sequence of SPIB (Q01892 whole entry): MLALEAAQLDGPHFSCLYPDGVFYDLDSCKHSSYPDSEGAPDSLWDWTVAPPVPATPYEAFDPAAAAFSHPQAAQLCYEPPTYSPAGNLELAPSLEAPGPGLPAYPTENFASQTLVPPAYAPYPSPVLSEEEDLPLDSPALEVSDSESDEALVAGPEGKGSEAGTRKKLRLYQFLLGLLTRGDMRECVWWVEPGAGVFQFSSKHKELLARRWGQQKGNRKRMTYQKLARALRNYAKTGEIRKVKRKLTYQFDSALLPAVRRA
# Sequence of CRX (O43186 whole entry): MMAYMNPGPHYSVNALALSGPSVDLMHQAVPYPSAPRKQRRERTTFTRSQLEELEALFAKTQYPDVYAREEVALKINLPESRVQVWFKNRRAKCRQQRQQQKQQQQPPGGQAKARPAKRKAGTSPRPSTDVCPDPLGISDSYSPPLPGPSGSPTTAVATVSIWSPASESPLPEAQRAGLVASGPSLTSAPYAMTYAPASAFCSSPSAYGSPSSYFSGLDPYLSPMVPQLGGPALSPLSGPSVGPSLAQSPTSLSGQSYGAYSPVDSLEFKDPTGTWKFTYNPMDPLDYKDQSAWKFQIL
# Sequence of ETV5 (P41161 whole entry): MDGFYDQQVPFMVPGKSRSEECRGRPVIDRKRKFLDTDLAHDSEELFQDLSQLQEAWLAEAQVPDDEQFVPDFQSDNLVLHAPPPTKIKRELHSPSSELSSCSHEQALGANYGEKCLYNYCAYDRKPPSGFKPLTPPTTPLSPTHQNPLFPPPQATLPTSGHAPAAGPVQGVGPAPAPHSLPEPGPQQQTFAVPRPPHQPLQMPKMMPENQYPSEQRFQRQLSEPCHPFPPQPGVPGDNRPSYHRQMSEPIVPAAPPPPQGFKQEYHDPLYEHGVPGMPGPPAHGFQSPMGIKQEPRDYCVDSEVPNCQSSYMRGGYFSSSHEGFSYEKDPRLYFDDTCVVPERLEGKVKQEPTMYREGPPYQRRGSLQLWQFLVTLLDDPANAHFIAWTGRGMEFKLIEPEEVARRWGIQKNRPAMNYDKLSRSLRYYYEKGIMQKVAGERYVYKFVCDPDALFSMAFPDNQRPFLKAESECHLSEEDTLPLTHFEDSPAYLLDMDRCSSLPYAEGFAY
# Sequence of ELF1 (P32519 whole entry): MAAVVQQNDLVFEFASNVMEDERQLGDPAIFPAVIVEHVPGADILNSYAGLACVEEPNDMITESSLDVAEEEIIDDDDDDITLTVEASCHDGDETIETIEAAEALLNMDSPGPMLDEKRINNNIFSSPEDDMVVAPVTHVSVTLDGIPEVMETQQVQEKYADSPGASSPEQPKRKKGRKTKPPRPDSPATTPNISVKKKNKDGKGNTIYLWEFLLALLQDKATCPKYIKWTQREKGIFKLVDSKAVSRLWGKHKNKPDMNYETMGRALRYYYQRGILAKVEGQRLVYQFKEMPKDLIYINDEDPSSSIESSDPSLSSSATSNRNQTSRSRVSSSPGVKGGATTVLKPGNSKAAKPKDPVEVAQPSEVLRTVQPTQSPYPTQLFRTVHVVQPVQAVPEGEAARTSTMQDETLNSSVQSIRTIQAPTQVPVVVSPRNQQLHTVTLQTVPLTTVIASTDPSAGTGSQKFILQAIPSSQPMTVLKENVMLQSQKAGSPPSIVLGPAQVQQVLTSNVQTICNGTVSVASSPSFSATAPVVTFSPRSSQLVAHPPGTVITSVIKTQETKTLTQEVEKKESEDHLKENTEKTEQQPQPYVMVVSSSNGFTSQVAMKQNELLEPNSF
# Sequence of ELF4 (Q99607 whole entry): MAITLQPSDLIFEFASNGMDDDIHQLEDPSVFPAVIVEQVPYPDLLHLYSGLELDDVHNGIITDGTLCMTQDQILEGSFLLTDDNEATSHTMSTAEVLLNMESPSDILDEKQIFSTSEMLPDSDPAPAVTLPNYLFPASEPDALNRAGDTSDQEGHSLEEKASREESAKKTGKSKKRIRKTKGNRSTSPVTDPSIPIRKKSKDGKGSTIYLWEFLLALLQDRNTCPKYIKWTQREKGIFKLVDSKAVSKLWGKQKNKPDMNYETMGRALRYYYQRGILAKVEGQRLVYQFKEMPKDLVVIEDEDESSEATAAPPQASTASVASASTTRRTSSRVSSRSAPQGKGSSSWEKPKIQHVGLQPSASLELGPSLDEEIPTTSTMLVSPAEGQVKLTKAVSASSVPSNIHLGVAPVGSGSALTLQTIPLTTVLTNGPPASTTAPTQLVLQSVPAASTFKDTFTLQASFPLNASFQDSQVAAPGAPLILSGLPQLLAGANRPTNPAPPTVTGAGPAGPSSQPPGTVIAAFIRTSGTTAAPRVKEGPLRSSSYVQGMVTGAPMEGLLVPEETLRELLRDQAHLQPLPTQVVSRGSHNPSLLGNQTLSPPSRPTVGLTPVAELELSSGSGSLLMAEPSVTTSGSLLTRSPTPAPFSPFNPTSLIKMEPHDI
sequence,measurement,setting,value
GTATCC,binding signal,FLI1,"1.88 fold enrichment (6-mer frequency, TF over GST control)"
same,binding signal,ELK1,"1.9 fold enrichment (6-mer frequency, TF over GST control)"
same,binding signal,GABPA,"1.78 fold enrichment (6-mer frequency, TF over GST control)"
same,binding signal,ERG,"1.89 fold enrichment (6-mer frequency, TF over GST control)"
same,binding signal,ELF1,"1.89 fold enrichment (6-mer frequency, TF over GST control)"
same,binding signal,EHF,"1.92 fold enrichment (6-mer frequency, TF over GST control)"
same,binding signal,SPI1,"1.7 fold enrichment (6-mer frequency, TF over GST control)"
same,binding signal,SPIB,"1.89 fold enrichment (6-mer frequency, TF over GST control)"
same,binding signal,ELK3,"1.88 fold enrichment (6-mer frequency, TF over GST control)"
same,binding signal,FEV,"2.08 fold enrichment (6-mer frequency, TF over GST control)"
same,binding signal,ETV5,"2.05 fold enrichment (6-mer frequency, TF over GST control)"
same,binding signal,HSF1,"1.14 fold enrichment (6-mer frequency, TF over GST control)"
same,binding signal,SPIC,"1.96 fold enrichment (6-mer frequency, TF over GST control)"
same,binding signal,ELF4,"1.85 fold enrichment (6-mer frequency, TF over GST control)"
same,binding signal,ELK4,"1.74 fold enrichment (6-mer frequency, TF over GST control)"
same,binding signal,ETV2,"1.78 fold enrichment (6-mer frequency, TF over GST control)"
same,binding signal,ELF3,"1.69 fold enrichment (6-mer frequency, TF over GST control)"
same,binding signal,CRX,"1.22 fold enrichment (6-mer frequency, TF over GST control)"
same,binding signal,ETV1,"1.86 fold enrichment (6-mer frequency, TF over GST control)"

# From article PMC7862700, “An all-to-all approach to the identification of sequence-specific readers for epigenetic DNA modifications on cytosine”
